This is a sample that favours compounds with a hit; in the whole collection about 22% have one here.
Pf growth 48h: P. falciparum growth inhibition at 48 hours (one generation). Potency, µM (series often up to 28.7 µM), for the others: at the top dose activity change, negative = inhibition, usual class: inhibitors. 310,000 tested, 5.9% active. P. falciparum luciferase growth in erythrocytes, 48 h; also: potency is read from the fitted curve at half-maximal effect; % is scaled to controls: 0 for no effect and ±100 for the full control effect
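Parasite viability was followed by luminescence of a genomically integrated firefly luciferase. Cultures held 0.1% parasitemia at 2% hematocrit (final), incubated under 5% CO2 at 37 C.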
LmPK inhibitor: LmPK (Leishmania mexicana) enzyme inhibition; Q27686; purified LmPK, Kinase-Glo ATP luminescence, 1 h; Potency, µM (titrated, usually from 57.5 µM), inactives show top-dose activity change, negative = inhibition, usual class: inhibitors; 290,000 tested, 0.37% active; also: potency is read from the fitted curve at half-maximal effect; % is scaled to controls: 0 for no effect and ±100 for the full control effect
Target sequence (Q27686 whole entry, looked up): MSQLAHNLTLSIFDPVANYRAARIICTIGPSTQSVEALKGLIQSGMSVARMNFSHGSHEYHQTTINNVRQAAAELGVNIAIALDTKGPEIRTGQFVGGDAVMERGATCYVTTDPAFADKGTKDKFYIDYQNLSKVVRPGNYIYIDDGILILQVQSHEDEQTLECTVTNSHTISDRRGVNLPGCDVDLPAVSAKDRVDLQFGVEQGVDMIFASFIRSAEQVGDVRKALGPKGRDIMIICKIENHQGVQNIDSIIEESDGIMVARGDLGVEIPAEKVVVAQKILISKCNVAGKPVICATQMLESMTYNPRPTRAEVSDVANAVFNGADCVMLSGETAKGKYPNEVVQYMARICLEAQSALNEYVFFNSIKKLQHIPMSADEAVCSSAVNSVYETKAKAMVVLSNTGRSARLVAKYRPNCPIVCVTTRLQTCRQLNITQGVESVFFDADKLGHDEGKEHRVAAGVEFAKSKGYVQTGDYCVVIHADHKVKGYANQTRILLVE
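Pyruvate kinase activity monitored as ATP production (luciferase luminescence). Conditions: 0.1 nM enzyme, 0.5 mM PEP, 0.1 mM ADP, 1 h, RT; normalized against uninhibited and no-enzyme wells.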
Shiga inhibitor: inhibitors of Shiga toxin in Vero cells; Vero cells, Shiga toxin protein synthesis inhibition reporter; inhibition, % at 38.7 µM; 290,000 tested, 9.2% active; AID 2315; in the data active = inhibition mostly above about 28%, no sharp cut-off; inactive = mostly below about 43%; also: 0% is about no effect
Pf growth 96h: inhibits malaria parasite growth, 96 h; P. falciparum luciferase reporter growth, 96 h; Potency, µM (top dose mostly 28.7 µM), inactives show at the top dose activity change, negative = inhibition, most hits filed as inhibitors; 320,000 tested, 6.9% active; also: potency is read from the fitted curve at half-maximal effect; % is scaled to controls: 0 for no effect and ±100 for the full control effect
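Readout is luminescence from an integrated firefly luciferase in P. falciparum. Red cells, 2% hematocrit and 0.05% parasitemia final, were cultured with compound through two parasite generations (96 hours) at 37 C, 5% CO2.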
Cycloheximide cs: affects cycloheximide protein synthesis inhibition readout, counter-screen; cell reporter, cycloheximide protein synthesis inhibition counterscreen; max response, %; 300,000 tested, 12% active; in the data active = max response mostly above about 13%, no sharp cut-off; inactive = mostly below about 14%; also: read at 38.3 µM for the half of the compounds with a filed dose; 0% is about no effect
* = called active by the depositor; i = inactive; ? = inconclusive; · = not tested or not shown; + = active, no number; [ ] = dose if it differs, or a comment. Unless noted, calls follow the shape of the dose curve; as a rule, active = well fitted inhibition curve with a large enough effect; inconclusive = small, poorly fitted or top-dose-only effect, or another doubt; inactive = no such curve, though single readings can be large or run the other way.

SMILES | Pf growth 48h | LmPK inhibitor | Shiga inhibitor | Pf growth 96h | Cycloheximide cs
O=C1/C(=C\c2ccncc2)N2CCC1CC2 | -0.3% | 0.6% | -15.3 | 2.1% | -0.2
CCc1ccc(Nc2n[n+](-c3ccccc3)c(-c3ccc(N(CC)CC)cc3)s2)cc1 | ? | -2.2% | 51.5* | 3.29µM* | 34.5*
CNC[C@@H](C)NC[C@@H](Cc1ccccc1)NCCc1ccccc1 | ? | 3.4% | -8.2 | 2.94µM* | -3.0
O=C(O)C(Cc1cn[nH]n1)=NO | 3.1% | -0.2% | -9.4 | 23.2% | -6.6
O=C(O)CCC/C=C\C[C@@H]1[C@@H](/C=C/[C@@H](O)COc2cccc(C(F)(F)F)c2)[C@H](O)C[C@@H]1O | -8.8% | · | · | 0.953µM* | ·
CNS(=O)(=O)c1cccc(C(=O)OCc2cc(=O)oc3c(C)c(O)ccc23)c1 | ? | 2.2% | 21.3 | ? | 1.9
Cc1nn(C)c(C(=O)NNC(=O)NC2CCCCC2)c1Cl | -1.0% | -1.5% | -5.7 | 20.3% | 0.6
Cc1ccccc1C(=O)NC=C1C(=O)OC(C)(C)OC1=O | -10.0%[5.75 µM] | -8.2% | -5.1 | 10.3%[5.75 µM] | 5.6
O=C(NCc1ccco1)c1ccc(OCC2CCCO2)cc1 (configuration not stated) | 1.4% | 0.8% | 22.7 | · | 20.2*
O=C(N/N=C/c1ccc(N2CCOCC2)cc1)c1cccs1 | 142.7% | ? | 78.9* | 71.8% | 39.2*
CCCCc1nc2c(c3c1C[C@H](C)OC3)CN(S(=O)(=O)c1c(C)noc1C)CC2 | · | -1.2%[11.5 µM] | · | · | ·
O=C(COC(=O)CC12CC3CC(CC(C3)C1)C2)Nc1cccnc1Cl | -1.4% | -1.4% | 11.4 | 29.4% | 25.2*
COCC1CCN(Cc2cn(Cc3ccccc3)nc2-c2cc3ccccc3o2)CC1 | ? | 1.9% | 14.3 | 30.9% | -3.1
O=C(OCC(=O)c1c[nH]c2ccccc12)c1ccc(Br)o1 | 0.8% | -0.4% | 110.7* | · | 26.1*
Cc1ccc(S(=O)(=O)N2CCC(=O)N([C@H](COCc3ccc(Cl)cc3)Cc3ccccc3)CC2)cc1 | · | · | -5.5 | · | 0.6
COCCCn1c(=NC(C)=O)c(C#N)cc2c(=O)n3cccc(C)c3nc21 | 2.8% | -11.3% | 19.1 | ? | -0.6
COc1cc(OC)c(S(=O)(=O)Nc2ccc(C(=O)O)cc2)cc1S(=O)(=O)Nc1ccc(C(=O)O)cc1 | 6.7% | 4.5% | 10.9 | 22.1% | -6.0
C/C(=N\NC(=O)c1cc2c(s1)CCC(C)C2)c1ccncc1 (configuration not stated) | -23.6% | 1.9% | 16.9 | 9.28µM* | 7.2
N#C/C(=C\c1ccco1)Sc1nc2ccccc2s1 | 25.2% | 12.2% | 39.1* | 14.5% | 69.1*
FC(F)Sc1ccc(NC(=S)NC(c2ccccc2)c2ccccc2)cc1 | -46.4% | -5.4% | 4.5 | ? | 6.1
OCCC1CN(Cc2nc3ccccc3[nH]2)CCN1C1CCCC1 (configuration not stated) | 8.1% | 5.1% | -15.2 | 9.7% | 1.1
N/C(=N\OC(=O)c1ccc(F)cc1)c1nonc1N | 21.3% | 14.1µM* | 71.4* | 25.0% | 48.0*
O=C(NCCCn1ccnc1)c1ccc(N2CCCCC2)c([N+](=O)[O-])c1 | -24.7% | -3.4% | 5.6 | ? | 5.5
CCC(C)NC(=O)c1cc2c(=O)n(CC)c3ccccc3c2s1 (configuration not stated) | 7.6%[0.00184 µM] | 3.5% | 8.8 | ? | 11.6*
O=C(NCCCCNC(=O)c1ccc(Br)cc1)c1ccc(Br)cc1 | 1.2% | 0.6% | 13.1 | 56.4% | -1.3
SMILES | Pf growth 48h | LmPK inhibitor | Shiga inhibitor | Pf growth 96h | Cycloheximide cs
O=C(/C=C/c1ccccc1Cl)N1CCCN(C(=O)/C=C/c2ccccc2Cl)CC1 | 23.6% | -0.1% | 10.7 | -17.0% | 5.8
NC(=S)Cc1nc(-c2ccc(Cl)cc2)cs1 | 30.1% | 0.6% | 79.7* | ? | 28.5
CCCCn1c(N)c(N(CC(C)C)C(=O)C2CC(=O)N(Cc3ccccc3)C2)c(=O)[nH]c1=O (configuration not stated) | ? | · | · | 7.8% | ·
CN(c1ccc(OCC(=O)NCCc2ccccc2)cc1)S(=O)(=O)c1ccc(Cl)cc1 | 8.28µM* | · | · | ? | ·
Cc1cc(N2CCN(C)CC2)nc2ccc(NC(=S)N3CCN(c4ccccn4)CC3)cc12 | -32.3% | 6.8% | -4.7 | 9.28µM* | 0.4
CCCCN=C1NC(=O)C(CC(=O)NCCc2ccc(OC)cc2)S1 (configuration not stated) | ? | 0.8% | -3.8 | ? | 2.6
Brc1ccc(/C=N/Nc2ccccn2)cc1 | 56.0% | 6.0% | 181.8* | ? | 40.1*
O=C(OCc1c(Cl)cccc1Cl)c1ccccn1 | 19.4% | -1.5% | -18.0 | 0.0% | -1.5
Cc1c(NC(=O)c2ccccc2)cccc1[N+](=O)[O-] | 20.4% | -1.9% | + | 44.3% | 17.5*
O=C(Nc1ccc(S(=O)(=O)N2CCOCC2)cc1)c1ccccc1F | ? | -3.4% | -1.2 | 142.2% | -1.6
COc1cccc(N2CCN(C(=O)C3CCN(S(=O)(=O)c4ccc5c(c4)CC(C)N5C(C)=O)CC3)CC2)c1 (configuration not stated) | ? | -2.6% | 1.5 | ? | -1.3
CCCC[C@]12Cc3cc(OC)c(OC)cc3C(O1)C1=C(O2)C(=O)c2ccccc2C1=O | 1.35µM* | -5.4%[11.5 µM] | i | 26.3%[5.75 µM] | -1.8
COc1ccc(NC(=O)CS(=O)CC(=O)Nc2ccc(-n3cnnn3)c(C)c2)cc1 (configuration not stated) | 3.0% | -0.5% | -7.2 | 19.8% | 0.2
O=C(COC(=O)C1CCCO1)Nc1cccc(C(F)(F)F)c1 (configuration not stated) | 1.8% | 6.4% | -14.6 | 7.38µM* | -2.4

From PubChem BioAssay
